Laboratory results taken from PubChem BioAssay (EPA / NIEHS).
Where “and” joins values, the source holds several entries; their conditions need not be identical. Equal values may be shown once. Calls of active or inactive are those of the source. Rule for the calls: active = hit-call score of the fitted dose curve at least 0.9, where 1 is the maximum; inactive = score below 0.9.

Experiments:
[1] = BSK_3C_Vis: BioMAP Diversity Plus: 3C Assay for Morphology Visualization (AID 2283025); details: primary human endothelial cells (HUVEC);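 note: fitted both ways so gain or loss versus DMSO counts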
Procedure, shortened: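 Human umbilical vein endothelial cells in the 3C system were imaged by light microscopy 24 h after chemical dosing to record cell morphology. Activity was fitted bidirectionally against DMSO as negative control and baseline; the endpoint serves as a background control.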

[2] = read-out: Transforming growth factor beta 1 (TGFb1), TGFB1 (gene 7040); assay: BSK_BE3C_TGFb1: BioMAP Diversity Plus: BE3C Assay for Transforming growth factor beta 1 (TGFb1) Biomarker Activity (AID 2283036); details: primary human bronchial epithelial cells; actives raise or lower the signal
Procedure, shortened: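 Human primary bronchial epithelial cells (BE3C system) were dosed with chemical and TGF-b1 levels measured by ELISA at 24 h. Activity was fitted bidirectionally relative to DMSO negative control as baseline.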

[3] = BSK_CASM3C_SRB: Viability Assessment in the BioMAP Diversity Plus: CASM3C Assay (AID 2283050); details: primary human coronary artery smooth muscle cells
[4] = read-out: Transforming growth factor beta 1 (TGFb1), TGFB1 (gene 7040); assay: BSK_KF3CT_TGFb1: BioMAP Diversity Plus: KF3CT Assay for Transforming growth factor beta 1 (TGFb1) Biomarker Activity (AID 2283072); details: primary human keratinocytes with fibroblasts; actives raise or lower the signal
Procedure, shortened: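 Human keratinocyte plus foreskin fibroblast primary co-culture, dosed with chemical for 24 h. TGF-b1 quantified by ELISA. Activity fitted bidirectionally against DMSO negative control as baseline.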

[5] = BSK_LPS_SRB: Viability Assessment in the BioMAP Diversity Plus: LPS Assay (AID 2283079); details: primary human HUVEC with PBMC;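 note: total protein by sulforhodamine B absorbance as a cytotoxicity measure; measured one day after compound addition; fitted in both directions against DMSO so loss or gain of signal counts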
Procedure, shortened: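 Readout is SRB absorbance at 560 nm (0.1% stain, TCA-fixed parallel cultures) as a total-protein cytotoxicity measure. Cells: primary human umbilical vein endothelium plus peripheral blood mononuclear cells, 24 h after chemical exposure; DMSO served as baseline.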

[6] = read-out: Interleukin-1 alpha (IL1a), IL1A (gene 3552); assay: BSK_LPS_IL1a: BioMAP Diversity Plus: LPS Assay for Interleukin-1 alpha (IL1a) Biomarker Activity (AID 2283080); details: primary human HUVEC with PBMC; actives raise or lower the signal
Procedure, shortened: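 ELISA read-out of IL-1 alpha from a human primary vascular co-culture (endothelium plus PBMC) under LPS, sampled 24 hours post-dosing. Activity was fitted in both directions relative to DMSO controls.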

[7] = read-out: Monocyte Chemoattractant Protein-1 (MCP1), CCL2 (gene 6347); assay: BSK_LPS_MCP1: BioMAP Diversity Plus: LPS Assay for Monocyte Chemoattractant Protein-1 (MCP1) Biomarker Activity (AID 2283081); details: primary human HUVEC with PBMC; actives raise or lower the signal;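 for AC50: secreted MCP-1 protein quantified by ELISA in culture supernatant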
Procedure, shortened: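 Human endothelial–PBMC co-cultures were dosed with chemical, then LPS-driven MCP-1 levels were quantified by ELISA at 24 h. Activity in either direction was fitted versus DMSO negative control.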

[8] = BSK_LPS_PGE2: BioMAP Diversity Plus: LPS Assay for Prostaglandin E2 (PGE2) Biomarker Activity (AID 2283082); details: primary human HUVEC with PBMC; actives raise or lower the signal;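 for AC50: secreted prostaglandin E2 measured by ELISA in LPS-stimulated co-culture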
Procedure, shortened: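 HUVEC plus PBMC co-culture stimulated with LPS; secreted PGE2 quantified by ELISA 24 h after chemical dosing. Activity fitted bidirectionally against DMSO as negative control and baseline; parallel SRB total-protein staining served as cytotoxicity check.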

[9] = read-out: Macrophage colony-stimulating factor (MCSF), CSF1 (gene 1435); assay: BSK_LPS_MCSF: BioMAP Diversity Plus: LPS Assay for Macrophage colony-stimulating factor (MCSF) Biomarker Activity (AID 2283083); details: primary human HUVEC with PBMC; actives raise or lower the signal
Procedure, shortened: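 ELISA readout of M-CSF after 24 h compound exposure in a human endothelial/PBMC co-culture. Activity, in either direction, is fitted relative to DMSO vehicle.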

[10] = read-out: Tissue Factor, F3 (gene 2152); assay: BSK_LPS_TissueFactor: BioMAP Diversity Plus: LPS Assay for Tissue Factor Biomarker Activity (AID 2283084); details: primary human HUVEC with PBMC; actives raise or lower the signal
Procedure, shortened: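 ELISA signal for cell-surface Tissue Factor (CD142) was read 24 h after compound dosing of an LPS-stimulated human endothelial–PBMC primary co-culture. Gain or loss of signal was scored relative to DMSO.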

[11] = read-out: Tumor necrosis factor (Homo sapiens) (UniProt P01375); assay: BSK_LPS_TNFa: BioMAP Diversity Plus: LPS Assay for Tumour Necrosis Factor alpha (TNFa) Biomarker Activity (AID 2283085); details: primary human HUVEC with PBMC; actives raise or lower the signal
Procedure, shortened: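 Human umbilical vein endothelial cells co-cultured with PBMC were exposed to test chemical and TNFa measured by ELISA 24 h after dosing. Bidirectional curve fitting was done relative to DMSO as negative control and baseline.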

[12] = read-out: Vascular cell adhesion molecule 1 (VCAM1), VCAM1 (gene 7412); assay: BSK_LPS_VCAM1: BioMAP Diversity Plus: LPS Assay for Vascular cell adhesion molecule 1 (VCAM1) Biomarker Activity (AID 2283086); details: primary human HUVEC with PBMC; actives raise or lower the signal
Procedure, shortened: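 Human umbilical vein endothelial cells co-cultured with peripheral blood mononuclear cells under LPS stimulation were exposed to test chemical for 24 h. VCAM-1 levels were then measured by ELISA, with bidirectional curve fitting relative to DMSO as negative control and baseline.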

[13] = read-out: CD38, CD38 (gene 952); assay: BSK_SAg_CD38: BioMAP Diversity Plus: SAg Assay for CD38 Biomarker Activity (AID 2283087); details: primary human HUVEC with PBMC; actives raise or lower the signal
Procedure, shortened: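 Fluorescence ELISA of cell-surface CD38 served as the read-out, with either increase or decrease fitted against DMSO controls. Cells were a human umbilical vein endothelium plus PBMC co-culture under SEB/TSST-1 stimulation, measured 24 h after dosing.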

[14] = read-out: CD40, CD40 (gene 958); assay: BSK_SAg_CD40: BioMAP Diversity Plus: SAg Assay for CD40 Biomarker Activity (AID 2283088); details: primary human HUVEC with PBMC; actives raise or lower the signal
Procedure, shortened: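 Compounds were dosed onto a human primary endothelial–PBMC co-culture, and after 24 h CD40 was quantified by ELISA using a fluorescence signal. Activity in either direction was fitted relative to DMSO.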

[15] = read-out: CD69, CD69 (gene 969); assay: BSK_SAg_CD69: BioMAP Diversity Plus: SAg Assay for CD69 Biomarker Activity (AID 2283089); details: primary human HUVEC with PBMC; actives raise or lower the signal;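 for AC50: cell surface CD69 protein quantified by ELISA with fluorescence detection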
Procedure, shortened: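 Endothelial/PBMC co-culture; chemical added; 24 h incubation; CD69 ELISA with fluorescence detection; bidirectional fit vs DMSO.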

[16] = read-out: Monocyte Chemoattractant Protein-1 (MCP1), CCL2 (gene 6347); assay: BSK_SAg_MCP1: BioMAP Diversity Plus: SAg Assay for Monocyte Chemoattractant Protein-1 (MCP1) Biomarker Activity (AID 2283090); details: primary human HUVEC with PBMC; actives raise or lower the signal
Procedure, shortened: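 MCP-1 levels in the endothelial–PBMC SAg co-culture were quantified by ELISA at 24 h post-dosing; both increases and decreases versus DMSO scored. Cytotoxicity monitored by SRB total protein in parallel cultures.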

[17] = read-out: Monokine induced gamma interferon (MIG), CXCL9 (gene 4283); assay: BSK_SAg_MIG: BioMAP Diversity Plus: SAg Assay for Monokine induced gamma interferon (MIG) Biomarker Activity (AID 2283092); details: primary human HUVEC with PBMC; actives raise or lower the signal
Procedure, shortened: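 Measures CXCL9 protein by ELISA in a human vascular primary-cell co-culture (umbilical vein endothelium with PBMC) 24 h after chemical addition. Activity is scored up or down from the DMSO control.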

[18] = BSK_SAg_Proliferation: Cell Proliferation Assessment in the BioMAP Diversity Plus: SAg Assay (AID 2283095); details: primary human HUVEC with PBMC;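 note: relative cell number as total protein by SRB absorbance in sub-confluent culture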
Procedure, shortened: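 Human umbilical vein endothelial cells co-cultured with peripheral blood mononuclear cells; total protein measured by sulforhodamine B staining (0.1% SRB after 10% TCA fixation), absorbance at 560 nm, at 96 h. Bidirectional fit against DMSO baseline.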

[19] = BSK_BT_PBMCCytotoxicity: PBMC Cytotoxicity Assessment in the BioMAP Diversity Plus: BT Assay (AID 2284225); details: primary human B cells with PBMC;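 note: PBMC viability measured by Alamar Blue dye reduction fluorescence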
Procedure, shortened: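 75,000 cells/well; cpd 1 h → SEB + TSST-1 (20 ng/mL final each) → 90 h → Alamar Blue 6 h → fluor. 546/580 nm. DMSO = neg. control/baseline.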

[20] = read-out: Secreted IgG (sIgG), gene 3500; assay: BSK_BT_sIgG: BioMAP Diversity Plus: BT Assay for Secreted IgG (sIgG) Biomarker Activity (AID 2284226); details: primary human B cells with PBMC
Procedure, shortened: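 B cells co-cultured with PBMC were dosed with chemical and secreted IgG quantified by ELISA at 24 h. Activity was fitted in the positive direction relative to DMSO as negative control and baseline.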

Measured: AC50

Chain of Tumor necrosis factor (Homo sapiens) (P01375 whole entry, looked up): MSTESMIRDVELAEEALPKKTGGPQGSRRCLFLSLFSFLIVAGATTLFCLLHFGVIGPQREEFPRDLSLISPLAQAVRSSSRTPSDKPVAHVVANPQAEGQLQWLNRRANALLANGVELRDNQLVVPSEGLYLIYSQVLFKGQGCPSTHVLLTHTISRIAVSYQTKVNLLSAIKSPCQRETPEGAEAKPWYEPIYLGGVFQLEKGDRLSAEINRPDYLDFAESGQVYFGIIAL

Sc1nc2ccccc2s1
active: [5] 3.97 µM | [7] 0.504 µM | [10] 4.28 µM
inactive: all other assays above

CCC(C)=NO
not listed: [19] | [20]
inactive: all other assays above

CC(C)CC(=O)CC(C)CC(C)C (configuration not stated)
active: [1] 37.8 µM | [3] 31.6 µM | [5] 31.7 µM | [6] 35 µM
inactive: all other assays above

COC(=O)/C=C\C(=O)OC
active: [12] 8.6 µM | [20] 20 µM
inactive: all other assays above

CN(C)c1ccc(C(c2ccccc2)c2ccc(N(C)C)cc2)cc1
active: [1] 13 µM | [5] 12.5 µM | [6] 34.7 µM | [7] 13.2 µM | [9] 8.45 µM | [11] 1.6 µM | [12] 4.93 µM | [13] 20 µM | [14] 14.2 µM | [15] 20 µM | [16] 12.9 µM | [18] 11.7 µM | [19] 33.7 µM | [20] 11.8 µM
inactive: [2] | [4] | [8] | [10] | [17]

Cc1cccnc1
inactive: all assays above

CCCCCCCCCCC1CO1 (configuration not stated)
inactive: [2] | [8] | [13] | [16] | [17] | [19] | [20]
active: [1] 37.8 µM | [3] 31.6 µM | [4] 30.3 µM | [5] 20 µM | [6] 31.8 µM | [7] 31.7 µM | [9] 31.6 µM | [10] 38.5 µM | [11] 30.9 µM | [12] 32.3 µM | [14] 20 µM | [15] 36.7 µM | [18] 32.5 µM

CN(C)CCC(c1ccc(Cl)cc1)c1ccccn1 (configuration not stated)
inactive: all assays above

Cc1cc(-n2nc3ccc(Cl)cc3n2)c(O)c(C(C)(C)C)c1
inactive: all assays above

CN(C)Cc1cc(C(C)(C)C)c(O)c(C(C)(C)C)c1
active: [15] 20 µM and 15.4 µM | [18] 17.5 µM and 20 µM
not listed: [1] | [2] | [4] | [19] | [20]
inactive: all other assays above

O=C(C(=O)c1ccccc1)c1ccccc1
inactive: all assays above

CCCCCCCCCCCCCCCCCC[N+](C)(C)C
inactive: [2] | [8] | [11]
active: [1] 1.34 µM | [3] 5.94 µM | [4] 2.15 µM | [5] 2.72 µM | [6] 1.22 µM | [7] 3.66 µM | [9] 5 µM | [10] 8.03 µM | [12] 7.96 µM | [13] 5 µM | [14] 5 µM | [15] 7.15 µM | [16] 6.02 µM | [17] 8.07 µM | [18] 0.995 µM | [19] 4.37 µM | [20] 0.706 µM

CCCCCCC(O)CCCCCCCCCCC(=O)OC (configuration not stated)
active: [8] 1.73 µM
inactive: all other assays above
